Test [1] is described as follows: inhibitors of TNFa-induced NFkB p65 translocation, primary screen, imaging, HUVEC, MLSMR starter and 10KST1 sets (AID 438;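 active means inhibition above 20% together with a positive visual image hit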;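 further: compound added about 3h40 before a 20 min TNFalpha stimulation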;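 on inhibition: signal is the nuclear over cytoplasmic p65 intensity ratio per well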). As to conditions: HUVEC TNFa-induced p65 nuclear translocation; cell count: measured here: nuclei count (cytotoxicity indicator), at 2.08 µM; inhibition: at 2 µM, stronger effect = higher value, 0% TNFa-plus-vehicle, 100% no-TNFa wells.
Test [2] can be described thus: inhibitors of mutant huntingtin aggregation, primary screen, imaging, exon1htt(103Q)mCFP cells, high-content imaging (AID 483;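 active means visual image review flags a hit and inhibition of aggregation exceeds 20%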;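 further: compound exposure lasted 3 days before fixation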;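 on nuclei count: percent of the per-plate median nuclei count of sample wells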). The settings on record: exon1htt(103Q)mCFP cell line, aggregate imaging, at 2 µM; inhibition of aggregation: stronger effect = higher value; nuclei count: measured here: cell count, toxicity.
Test [3] is described as follows: inhibitors of E-selectin induction by TNFa, primary screen, imaging, HUVEC, immunofluorescence, MLSMR starter and 10KST1 sets (AID 487).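 On inhibition: signal is fraction of cell area covered by stained E-selectin grains.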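 On nuclei count: 100% = median nuclei count of all wells on the same plate.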 As to conditions: HUVEC TNFalpha-induced E-selectin immunofluorescence imaging, at 2 µM; inhibition: stronger effect = higher value; nuclei count: measured here: cell number, toxicity.
Test [4] addresses Voltage-gated potassium channel subunit beta-2 (Rattus norvegicus) (UniProt P62483). Briefly: KvBeta enzyme negative modulators, primary screen, biochemical, NADPH fluorescence (AID 622;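 active means fluorescence slope higher than the sample average by over 3 SD, cut at about -0.22 in these data, passing the limit was not always enough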;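 further: slope of raw intensity against log time taken from 70 to 1610 s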). The settings on record: recombinant KvBeta, 4-cyanobenzaldehyde reduction, at 10 µM, stronger effect = higher value.
Test [5] shares this target. The experiment in a line: KvBeta positive modulators, primary screen, biochemical, NADPH fluorescence (AID 623;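 active means NADPH fluorescence slope more negative than the mean of all samples by about 3 SD, 99.7% confidence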;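 further: fluorescence intensity change per second fitted from 20 to 320 s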). As to conditions: Recombinant KvBeta, NADPH fluorescence decrease slope, 10 min; at 10 µM; stronger effect = lower value.
Test [6] concerns the target Alpha-2C adrenergic receptor (Homo sapiens) (UniProt P18825). The experiment in a line: modulators of alpha2C/GIRK thallium flux, primary screen, cell-based, HEK293 alpha2C/GIRK1/2 (AID 624;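 active means fluorescence slope after compound addition differing from the mean of all screened samples at 99.7% confidence, in either direction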;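 further: slope of fluorescence ratio to pre-addition baseline per second over 15 to 24 s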). The settings on record: thallium flux BTC fluorescence, at 10 µM, actives lie on both sides.
A short description of test [7]: inhibitors of Sendai virus-induced IRF3 signaling, primary screen, TLR/RLR signaling modifier project, cell-based, Sendai virus stimulus, luciferase, 10K MLSCN set (AID 602276;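 active means inhibition at or above 50% at 10 µM; inactive means inhibition below 50%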;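 further: firefly luciferase from ISG56 promoter only with Renilla not read in this screen; 0% = Sendai virus plus DMSO and 100% = medium plus DMSO without virus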). The settings on record: HEK293 RL24 IRF3 luciferase reporter, at 10 µM, stronger effect = higher value. A general note: Reporter assays use an easily measured gene product as a stand-in for the process of interest.

Test [8] can be described thus: inhibitors of poly I:C-induced TLR3 signaling, primary screen, cell-based, poly I:C stimulus, luciferase, 10K MLSCN set (AID 602277;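 active means inhibition of the reporter signal at or above 50%; inactive means inhibition below 50%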). As to conditions: HEK293-TLR3 RL24 IRF3 luciferase reporter, at 10 µM, stronger effect = higher value.

SMILES strings stand for the structures. Activity calls are given as the source filed them.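 How the source made its calls, unless noted: active means visually confirmed hit in the image check and inhibition above 20%; inconclusive means visually confirmed hit but inhibition not above 20%; inactive means no visual hit in the image check.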

For orientation: inhibition means the drop in the measured response relative to a control, in per cent.

Chain of Alpha-2C adrenergic receptor (Homo sapiens) (P18825 whole entry, looked up): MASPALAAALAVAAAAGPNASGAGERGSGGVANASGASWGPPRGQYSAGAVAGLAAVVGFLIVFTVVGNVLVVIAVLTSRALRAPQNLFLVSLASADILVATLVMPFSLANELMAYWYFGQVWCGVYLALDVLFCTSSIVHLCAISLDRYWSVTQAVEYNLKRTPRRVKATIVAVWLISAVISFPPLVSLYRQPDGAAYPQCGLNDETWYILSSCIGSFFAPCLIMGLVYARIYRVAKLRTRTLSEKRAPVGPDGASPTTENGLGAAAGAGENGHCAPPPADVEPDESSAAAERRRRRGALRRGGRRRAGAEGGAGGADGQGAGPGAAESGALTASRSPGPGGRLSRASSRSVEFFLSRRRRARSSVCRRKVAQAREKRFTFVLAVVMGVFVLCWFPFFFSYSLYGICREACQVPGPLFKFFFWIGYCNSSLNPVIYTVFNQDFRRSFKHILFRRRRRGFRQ
Chain of Voltage-gated potassium channel subunit beta-2 (Rattus norvegicus) (P62483 whole entry, looked up): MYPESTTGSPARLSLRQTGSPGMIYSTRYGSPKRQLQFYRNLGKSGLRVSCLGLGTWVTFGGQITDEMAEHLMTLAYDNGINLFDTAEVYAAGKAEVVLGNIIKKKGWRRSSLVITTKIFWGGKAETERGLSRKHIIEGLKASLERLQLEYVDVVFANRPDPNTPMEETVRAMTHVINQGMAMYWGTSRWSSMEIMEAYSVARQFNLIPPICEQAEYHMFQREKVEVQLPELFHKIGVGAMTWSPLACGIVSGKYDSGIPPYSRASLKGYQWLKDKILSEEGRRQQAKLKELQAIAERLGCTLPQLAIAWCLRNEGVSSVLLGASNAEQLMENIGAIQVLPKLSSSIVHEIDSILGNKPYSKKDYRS

For `CCn1c(SCC(=O)c2ccc(C)cc2)nnc1-c1ccoc1C`, the cell count in test [1] stood at 446. In addition, the inhibition in test [1] is -11.7% (inactive); in test [3] it was -138% (inactive); in test [7], -8.3% (inactive); in test [8] it was -36.4% (inactive). In addition, in test [2], the inhibition of aggregation was 3.7% (inactive). The nuclei count in test [2] was found to be 77.4%; in test [3], 119%. For the same compound, in test [4], the fluorescence slope is -0.329 (inactive). For the same compound, the NADPH fluorescence slope in test [5] is -6.6e-05 (inactive). In addition, the slope in test [6] was 0.00433 (inactive).
As for `Cn1cc(C(=O)c2ccc(F)cc2)cc1-c1nc2ccccc2n1C`, in test [1], the cell count was determined as 357. Moreover, the inhibition in test [1] is -6.3% (inactive); in test [3], 5.7% (inactive); in test [7], 3.11% (inactive); in test [8] it was -17.9% (inactive). In addition, the inhibition of aggregation in test [2] was 23.1% (inactive). The nuclei count in test [2] was 86.8%; in test [3] it was 83%. Further, the fluorescence slope in test [4] is -0.59 (inactive). Also, in test [5], the NADPH fluorescence slope was -4.1e-05 (inactive). Moreover, the slope in test [6] was 0.0041 (inactive).
Turning to `COc1ccc(S(=O)(=O)CCC(=O)O)cc1`, in test [1], the cell count was 756. The inhibition is -2.2% (inactive) in test [1], -47.5% (inactive) in test [3], 17% (inactive) in test [7] and 21.8% (inactive) in test [8]. Moreover, the inhibition of aggregation in test [2] was 25.4% (inactive). In addition, the figures for the nuclei count in test [2] and in test [3] were 126% and 107%, respectively. In addition, the fluorescence slope in test [4] was -0.603 (inactive). The NADPH fluorescence slope in test [5] was 1.2e-05 (inactive). Moreover, the slope in test [6] is 0.00748 (inactive).
For `CCSc1nnc(NC(=O)CSc2nnc(Cc3cccn3C)n2-c2ccc(C)cc2)s1`, the cell count in test [1] came to 601. In addition, the inhibition in test [1] was -12.3% (inactive); in test [3], 16.8% (inactive); in test [7], 3.74% (inactive); in test [8] it was 10.5% (inactive). Further, the inhibition of aggregation in test [2] is -2.6% (inactive). The nuclei count in test [2] turned out to be 112%; in test [3], 75.5%. Further, the fluorescence slope in test [4] is -0.596 (inactive). For the same compound, the NADPH fluorescence slope in test [5] is 1.3e-06 (inactive). Further, the slope in test [6] was 0.00655 (inactive).
As for `COc1ccc(CCNc2nc(N3CCOCC3)nc(N3CCOCC3)n2)cc1OC`, in test [1], the cell count is 229. In addition, the inhibition in test [1] was 10.4% (inactive); in test [3] it was 15.6% (inactive); in test [7], 15.3% (inactive); in test [8], 10.3% (inactive). Besides, the inhibition of aggregation in test [2] was 14.9% (inactive). Moreover, the nuclei count in test [2] was 66.5%; in test [3], 91.3%. Besides, the fluorescence slope in test [4] is -0.515 (inactive). For the same compound, the NADPH fluorescence slope in test [5] was -3.3e-05 (inactive). Further, the slope in test [6] was 0.00378 (inactive).
With `c1cc2c(cc1Nc1nc(-c3ccc4c(c3)OCO4)cs1)OCCO2`, in test [1], the cell count is 351. The inhibition in test [1] is 0.4% (inactive); in test [3] it was -36.9% (inactive); in test [7], -63.5% (inactive); in test [8], -126% (inactive). Moreover, the inhibition of aggregation in test [2] is 10% (inactive). The figures for the nuclei count in test [2] and in test [3] were 104% and 118%, respectively. The fluorescence slope in test [4] is -0.188 (inactive). Further, in test [5], the NADPH fluorescence slope was -2.8e-06 (inactive). Also, the slope in test [6] is 0.00387 (inactive).
As to `COC(=O)C(C)Sc1nc2c(c(=O)n1-c1ccccc1)SCC2` (configuration not stated), the cell count in test [1] was 330. Moreover, the inhibition in test [1] is -1.4% (inactive); in test [3], -51.5% (inactive); in test [7], 7.35% (inactive); in test [8], 13.2% (inactive). For the same compound, the inhibition of aggregation in test [2] was -6.6% (inactive). In addition, the nuclei count was determined as 113% in test [2] and 150% in test [3]. In addition, the fluorescence slope in test [4] is -0.523 (inactive). Besides, the NADPH fluorescence slope in test [5] was -7.6e-05 (inactive). In test [6], the slope was 0.00467 (inactive).
`CCOC(=O)c1cccc(NC(=O)CS(=O)(=O)Cc2nc(-c3cccc(OC)c3)oc2C)c1`: in test [1], the cell count was 572. Also, the inhibition was -40.8% (inactive) in test [1], -15.4% (inactive) in test [3], -5.01% (inactive) in test [7] and 12.4% (inactive) in test [8]. In test [2], the inhibition of aggregation is -19.3% (inactive). The nuclei count in test [2] was found to be 106%; in test [3], 102%. Further, the fluorescence slope in test [4] was -0.524 (inactive). The NADPH fluorescence slope in test [5] was -3.5e-05 (inactive). For the same compound, the slope in test [6] was 0.00568 (inactive).
As for `Cc1cc(C)c2c(n1)nn1c(N3CCOCC3)cc(C)nc21`, the cell count in test [1] turned out to be 503. Besides, the inhibition was -6.3% (inactive) in test [1], -56.5% (inactive) in test [3], 2.18% (inactive) in test [7] and 3.21% (inactive) in test [8]. The inhibition of aggregation in test [2] is 5.7% (inactive). Further, the nuclei count in test [2] was determined as 81.9%; in test [3] it was 123%. Further, the fluorescence slope in test [4] was -0.0426 (active). The NADPH fluorescence slope in test [5] was -2.7e-06 (inactive). In addition, in test [6], the slope is 0.00599 (inactive).
In the case of `COCCNC(=O)Cn1cc2c(n1)CCCCC2`, the cell count in test [1] was determined as 623. Further, the inhibition in test [1] is 5.8% (inactive); in test [3], -23.5% (inactive); in test [7] it was 7.33% (inactive); in test [8] it was 31.3% (inactive). Besides, the inhibition of aggregation in test [2] is -19.8% (inactive). The nuclei count stood at 110% in test [2] and 98.4% in test [3]. Also, the fluorescence slope in test [4] was -0.529 (inactive). Also, the NADPH fluorescence slope in test [5] was -8.7e-05 (inactive). Further, the slope in test [6] was 0.00598 (inactive).
On to `COc1cc(OC)c(-c2nn3c(C4CCCCC4)nnc3s2)cc1OC`, for which the cell count in test [1] is 573. In addition, the inhibition was 7.2% (inactive) in test [1], -115% (inactive) in test [3], 12.8% (inactive) in test [7] and 16.9% (inactive) in test [8]. Further, in test [2], the inhibition of aggregation is 1.8% (inactive). Further, the nuclei count in test [2] was 109%; in test [3] it was 126%. Besides, the fluorescence slope in test [4] is -0.412 (inactive). Further, the NADPH fluorescence slope in test [5] is -5.9e-05 (inactive). The slope in test [6] is 0.00604 (inactive).
As for `COc1ccc(NC(=O)CSc2nnc(Cc3cccn3C)n2-c2ccc(F)cc2)cc1OC`, the cell count in test [1] came out at 541. The inhibition was -1.3% (inactive) in test [1], -59.2% (inactive) in test [3], 12.2% (inactive) in test [7] and 27.1% (inactive) in test [8]. Also, in test [2], the inhibition of aggregation was -0.2% (inactive). Also, the results for the nuclei count in test [2] and in test [3] were 92.7% and 118%, respectively. Also, the fluorescence slope in test [4] is -0.588 (inactive). The NADPH fluorescence slope in test [5] is -2.4e-05 (inactive). Further, the slope in test [6] is 0.00584 (inactive).

The values above are taken from PubChem BioAssay.
